This is part of a sample that, as a whole, favours compounds with a hit. Of some 83,000 tested, about 20% had one in any assay.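 A percent growth of 40 corresponds to 60% growth inhibition; 0 means no net growth; -100 means all cells died. Active threshold: below 10.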 The source made the active and inactive calls.
Legend:
Experiment in all cases: NCI-60 one-dose screen, 48 h (100 = growth as untreated, 0 = no growth, -100 = all killed)
Settings in all cases: 10 µM unless noted
HCT-15 colon = system: HCT-15 colon
HT29 colon = system: HT29 colon
SNB-75 CNS = system: SNB-75 CNS
SNB-19 CNS = system: SNB-19 CNS
U251 CNS = system: U251 CNS
PC-3 prostate = system: PC-3 prostate
SK-MEL-5 melanoma = system: SK-MEL-5 melanoma
UACC-62 melanoma = system: UACC-62 melanoma
LOX IMVI melanoma = system: LOX IMVI melanoma
SK-MEL-28 melanoma = system: SK-MEL-28 melanoma

Measured: growth

Cc1[nH]c2ccccc2c1C1=CC(=O)C=CC1=O
inactive: HCT-15 colon 74.6% | HT29 colon 105% | SNB-75 CNS 82.8% | SNB-19 CNS 93% | U251 CNS 72.4% | PC-3 prostate 79.3% | SK-MEL-5 melanoma 85.6% | UACC-62 melanoma 75.9% | LOX IMVI melanoma 79.1% | SK-MEL-28 melanoma 104%

CCN1C(=O)N(CC)C2C1NC(=O)N2/N=C/C=C/c1ccccc1 (stereo not given)
inactive: HCT-15 colon 26.9% | HT29 colon 14.6% | SNB-75 CNS 30.8% | SNB-19 CNS 47.3% | U251 CNS 38.8% | PC-3 prostate 34.6% | SK-MEL-5 melanoma 18% | UACC-62 melanoma 20.6% | LOX IMVI melanoma 32.9% | SK-MEL-28 melanoma 53.2%

Cc1cc(O)ccc1Sc1ccccc1[N+](=O)[O-]
inactive: HCT-15 colon 92.7% | HT29 colon 94.3% | SNB-75 CNS 94.8% | SNB-19 CNS 91.6% | U251 CNS 94.2% | PC-3 prostate 82.3% | SK-MEL-5 melanoma 91.1% | UACC-62 melanoma 76% | LOX IMVI melanoma 84.1% | SK-MEL-28 melanoma 101%

CC(C)c1ccc(-c2cnc3nonc3n2)cc1
inactive: HCT-15 colon 19.3% | HT29 colon 29.8% | SNB-75 CNS 54.3% | SNB-19 CNS 40.7% | U251 CNS 65.9% | PC-3 prostate 19.3% | SK-MEL-5 melanoma 32.5% | UACC-62 melanoma 14.2% | LOX IMVI melanoma 26.1% | SK-MEL-28 melanoma 73.9%

COc1ccc2nc3cc(Cl)ccc3c(NC(=O)CSc3ccc(Cl)cc3)c2c1
active: HCT-15 colon -53.6% | HT29 colon -78.3% | SNB-75 CNS -99.2% | SNB-19 CNS -86.4% | U251 CNS -90.6% | PC-3 prostate -81.8% | SK-MEL-5 melanoma -98% | UACC-62 melanoma -80% | LOX IMVI melanoma -80.3% | SK-MEL-28 melanoma -96.8%

COc1ccc(-c2nc3ccccc3n3cccc23)cc1
inactive: HCT-15 colon 142% | HT29 colon 107% | SNB-75 CNS 107% | SNB-19 CNS 140% | U251 CNS 100% | PC-3 prostate 78.6% | SK-MEL-5 melanoma 99% | UACC-62 melanoma 88.3% | LOX IMVI melanoma 90% | SK-MEL-28 melanoma 111%

Oc1c(C(Nc2ccccc2Br)c2ccccc2)ccc2cccnc12 (stereo not given)
active: SK-MEL-5 melanoma 2.41% | UACC-62 melanoma -26.3%
inactive: HCT-15 colon 26.5% | HT29 colon 24% | SNB-75 CNS 60.4% | SNB-19 CNS 31.7% | U251 CNS 12.9% | PC-3 prostate 48.6% | LOX IMVI melanoma 10.5% | SK-MEL-28 melanoma 39.2%

COc1ccc(-c2nc3c(c(-c4ccc(Cl)cc4)nn3-c3ccccc3)c(-c3ccc(O)cc3)c2C#N)cc1
inactive: HCT-15 colon 29.7% | HT29 colon 23% | SNB-75 CNS 35.1% | SNB-19 CNS 62.1% | U251 CNS 33.7% | PC-3 prostate 23.9% | SK-MEL-5 melanoma 42.9% | UACC-62 melanoma 56.9% | LOX IMVI melanoma 12.4% | SK-MEL-28 melanoma 59.2%

CCCCOc1nc2ccccc2cc1/C=C/c1cc(/C=C/c2cc3ccccc3nc2OCCCC)n(-c2ccccc2)n1
inactive: HCT-15 colon 116% | HT29 colon 93.5% | SNB-75 CNS 82.5% | SNB-19 CNS 97.3% | U251 CNS 99% | PC-3 prostate 93.1% | SK-MEL-5 melanoma 101% | UACC-62 melanoma 81.3% | LOX IMVI melanoma 95.9% | SK-MEL-28 melanoma 114%

COc1cc(CN(c2ccc(C)cc2)C2OC(=O)c3ccccc32)cc(OC)c1OC (stereo not given)
inactive: HT29 colon 18.9% | SNB-19 CNS 38.6% | U251 CNS 32.3% | PC-3 prostate 51.8% | SK-MEL-5 melanoma 19.9% | UACC-62 melanoma 45.9% | LOX IMVI melanoma 42.7% | SK-MEL-28 melanoma 51.8%
active: HCT-15 colon 6.19% | SNB-75 CNS 6.43%

CS(=O)(=O)c1ccc(Cl)c([N+](=O)[O-])c1
inactive: HCT-15 colon 99.4% | HT29 colon 94.7% | SNB-75 CNS 114% | SNB-19 CNS 105% | U251 CNS 109% | PC-3 prostate 77.8% | SK-MEL-5 melanoma 106% | UACC-62 melanoma 112% | LOX IMVI melanoma 88.2% | SK-MEL-28 melanoma 127%

CC1OC(n2c3ccccc3c3c4c(c5c6ccccc6[nH]c5c32)C(=O)N(CCN[C@H]2CCC[C@@H]2N)C4=O)CC(O)C1O (stereo not given in full)
inactive: HCT-15 colon 82.6% | HT29 colon 12.9% | SNB-75 CNS 24.1% | SNB-19 CNS 17% | U251 CNS 14.5% | PC-3 prostate 16.8% | SK-MEL-5 melanoma 23.7% | UACC-62 melanoma 42.1% | LOX IMVI melanoma 20.3% | SK-MEL-28 melanoma 68.6%

O=C(Nc1ccc(Cl)cc1)c1cc(-c2ccc(Cl)cc2)c2sc(=O)[nH]c2n1
inactive: SNB-75 CNS 10.5% | LOX IMVI melanoma 13.4% | SK-MEL-28 melanoma 25.2%
active: HCT-15 colon 7.94% | HT29 colon -24% | SNB-19 CNS 8% | U251 CNS 0.838% | PC-3 prostate -13.5% | SK-MEL-5 melanoma -19.6% | UACC-62 melanoma -14.7%

CN1C(=O)C(C(=O)/C=C/c2ccccc2C(=O)O)C(=O)N(C)C1=O
inactive: HCT-15 colon 110% | HT29 colon 98.8% | SNB-75 CNS 86.7% | SNB-19 CNS 105% | U251 CNS 97% | PC-3 prostate 96.4% | SK-MEL-5 melanoma 108% | UACC-62 melanoma 95% | LOX IMVI melanoma 94.7% | SK-MEL-28 melanoma 109%

CC(C)c1nc2ccccc2n1CC(=O)N/N=C/c1cccc(O)c1
inactive: HCT-15 colon 104% | HT29 colon 104% | SNB-75 CNS 94.1% | SNB-19 CNS 91.8% | U251 CNS 103% | PC-3 prostate 87.9% | SK-MEL-5 melanoma 100% | UACC-62 melanoma 86.3% | LOX IMVI melanoma 99.6% | SK-MEL-28 melanoma 97.2%

Cc1c(C(=O)Nc2ccccc2F)sc2c(=O)[nH]cnc12
inactive: HCT-15 colon 59% | HT29 colon 63.8% | SNB-75 CNS 77.9% | SNB-19 CNS 96% | U251 CNS 89.7% | PC-3 prostate 81.9% | SK-MEL-5 melanoma 92.3% | UACC-62 melanoma 78.4% | LOX IMVI melanoma 85% | SK-MEL-28 melanoma 94.3%

CCOC(=O)Cc1cc(Br)c(OCc2ccccc2)c(Br)c1
inactive: HCT-15 colon 88.7% | HT29 colon 99% | SNB-75 CNS 87.3% | SNB-19 CNS 97.9% | U251 CNS 90.2% | PC-3 prostate 84.1% | SK-MEL-5 melanoma 104% | UACC-62 melanoma 70.8% | LOX IMVI melanoma 87.6% | SK-MEL-28 melanoma 106%

FC(F)(F)c1nn[nH]n1
inactive: HCT-15 colon 105% | HT29 colon 100% | SNB-75 CNS 102% | SNB-19 CNS 116% | U251 CNS 99.5% | PC-3 prostate 96.9% | SK-MEL-5 melanoma 103% | UACC-62 melanoma 107% | LOX IMVI melanoma 87.2% | SK-MEL-28 melanoma 113%

N=C(N)c1ccc(NCCNc2ccc(C(=N)N)cc2)cc1
inactive: HCT-15 colon 90.6% | HT29 colon 103% | SNB-75 CNS 101% | SNB-19 CNS 116% | U251 CNS 89.8% | PC-3 prostate 123% | SK-MEL-5 melanoma 82% | UACC-62 melanoma 81.8% | LOX IMVI melanoma 86.8% | SK-MEL-28 melanoma 114%

O=C(N/N=C/c1ccc([N+](=O)[O-])cc1)c1ccccc1Nc1ccnc(C(F)(F)F)c1
inactive: HCT-15 colon 89.9% | HT29 colon 101% | SNB-75 CNS 77.2% | SNB-19 CNS 82.4% | U251 CNS 88.7% | PC-3 prostate 72.9% | UACC-62 melanoma 57.6% | LOX IMVI melanoma 78.2% | SK-MEL-28 melanoma 104%
active: SK-MEL-5 melanoma -99%

CC(=O)O[C@@H]1CC2C(C)(C)CCCC2(C)C2=C1C(=O)C(C(C)C)=CC2=O (stereo not given in full)
inactive: SNB-19 CNS 20.9% | PC-3 prostate 12% | LOX IMVI melanoma 10.6%
active: HCT-15 colon -8% | HT29 colon 0.85% | SNB-75 CNS -11.8% | U251 CNS 3.62% | SK-MEL-5 melanoma -93.3% | UACC-62 melanoma -64.4% | SK-MEL-28 melanoma -16.8%

O=C(Nc1ccc([N+](=O)[O-])cc1)c1cc2ccccc2cc1O
active: HCT-15 colon 0.0174% | SNB-75 CNS -6.38% | U251 CNS 2.66% | PC-3 prostate -11.2% | SK-MEL-5 melanoma -86.8% | UACC-62 melanoma -28.8% | LOX IMVI melanoma -1.01% | SK-MEL-28 melanoma 7.4%
inactive: HT29 colon 24.4% | SNB-19 CNS 23.7%

CC(=O)NC1C(O[C@H]2C[C@H]3[C@@H]4CC=C5C[C@@H](O)CC[C@]5(C)[C@H]4CC[C@]3(C)[C@H]2[C@H](C)C(=O)CCC(C)C)OCC(O)C1O (stereo not given in full)
inactive: HCT-15 colon 30.5% | HT29 colon 36.8% | SNB-75 CNS 37.8% | SNB-19 CNS 57.5% | U251 CNS 28% | PC-3 prostate 26.5% | SK-MEL-5 melanoma 24.8% | LOX IMVI melanoma 27.2%
active: UACC-62 melanoma -20.3% | SK-MEL-28 melanoma -14.3%

COc1ccc(/C(C)=N/NC(=O)c2ccc(S(C)(=O)=O)cc2)cc1OC
inactive: HCT-15 colon 97.9% | HT29 colon 117% | SNB-75 CNS 85.9% | SNB-19 CNS 105% | U251 CNS 104% | PC-3 prostate 99.3% | SK-MEL-5 melanoma 106% | UACC-62 melanoma 102% | LOX IMVI melanoma 106% | SK-MEL-28 melanoma 105%

COc1ccc(C2NC(=O)c3cc4c(cc3N2)OCO4)cc1 (stereo not given)
inactive: HCT-15 colon 12.5% | SNB-19 CNS 34% | U251 CNS 17.2% | PC-3 prostate 27.9% | SK-MEL-5 melanoma 11.9% | UACC-62 melanoma 25.3% | LOX IMVI melanoma 39.9% | SK-MEL-28 melanoma 39.8%
active: HT29 colon 5.16% | SNB-75 CNS 5.9%

c1ccc2c(N=NSc3ncnc4nc[nH]c34)c3ccccc3nc2c1
inactive: SNB-19 CNS 12.3%
active: HCT-15 colon -7.02% | HT29 colon 0.967% | SNB-75 CNS 2.72% | U251 CNS 8.63% | PC-3 prostate -1.78% | SK-MEL-5 melanoma -59.4% | UACC-62 melanoma -38.7% | LOX IMVI melanoma -46.6% | SK-MEL-28 melanoma -37.6%

Cc1cc2nc(CN)[nH]c2cc1C
inactive: HCT-15 colon 109% | HT29 colon 51.3% | SNB-75 CNS 92% | SNB-19 CNS 102% | U251 CNS 100% | PC-3 prostate 99.8% | SK-MEL-5 melanoma 104% | UACC-62 melanoma 113% | LOX IMVI melanoma 109% | SK-MEL-28 melanoma 108%
